# Only some compounds are listed: those with a hit (about 7.2% of all), similar ones and a draw of the others.
# ALR H2O2 inh = inhibitors of human ALR sulfhydryl oxidase, primary screen, biochemical, H2O2 detection, HRP-luminol luminescence, single point. FAD-linked sulfhydryl oxidase ALR (Homo sapiens), P55789. purified ALR, DTT oxidation. inhibition, % (test concentration not listed). 290,000 tested, 3.8% active. AID 485317, 2010;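 active = mean replicate inhibition above about 79%, with every replicate also reaching it, limit read from the data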
# Mot1-301 SUMO = yeast Mot1-301 growth rescue at high temperature, primary screen, SUMOylation pathway inhibitor project, S. cerevisiae, ATP luminescence, 38.5C | S. cerevisiae Mot1-301 growth rescue; percent above DMSO median, 100 means doubled | growth rescue, % at 18.8 µM | 320,000 tested, 1% active;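 active = every valid replicate shows activation above 250% relative to neutral control wells; inactive = the rest, any valid replicate at or below 250%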;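 note: OY570 slx delta 5 strain wells were the positive control but not used for scaling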
# A1 inh = caspase 3/7 activation in MEF A1-2A-BIM cells, primary screen, A1 inhibitor project, cell-based, luminescence, HTS; 330,000 tested, 0.066% active; caspase activation, % (test concentration not listed); Caspase-Glo 3/7 luminescence, 3 h; percent of clofoctol response, vehicle zero;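 active = over half of replicate activation scores above 10%, or exactly half above 10 with the replicate mean above 10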
# Efflux pump mplx = inhibitors of Candida efflux pumps in yeast, primary screen, S. cerevisiae, Nile Red, multiplex; AID 485275, 2010; inhibition, % at 10 µM; S. cerevisiae Candida pump triplex; 330,000 tested, 0.44% active;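 active = plate passing quality check with inhibition over a set limit, or well fluorescence over plate mean plus 4 SD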;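 note: Nile Red retained in pooled yeast measured as flow cytometry median fluorescence; 0% = buffer negative control and 100% = Enniatin B positive control; higher means more Nile Red kept so more efflux inhibition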
# AHR act = AHR activators, primary screen, cell-based, luminescence, luciferase reporter, human | Aryl hydrocarbon receptor (Homo sapiens), P35869 | AHR-responsive luciferase reporter cells | activation, % at 5 µM | 320,000 tested, 2.5% active; in the data active = activation above about 47%;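 note: 0% = vehicle wells and 100% = reference agonist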
# Target sequence (P35869 whole entry, looked up): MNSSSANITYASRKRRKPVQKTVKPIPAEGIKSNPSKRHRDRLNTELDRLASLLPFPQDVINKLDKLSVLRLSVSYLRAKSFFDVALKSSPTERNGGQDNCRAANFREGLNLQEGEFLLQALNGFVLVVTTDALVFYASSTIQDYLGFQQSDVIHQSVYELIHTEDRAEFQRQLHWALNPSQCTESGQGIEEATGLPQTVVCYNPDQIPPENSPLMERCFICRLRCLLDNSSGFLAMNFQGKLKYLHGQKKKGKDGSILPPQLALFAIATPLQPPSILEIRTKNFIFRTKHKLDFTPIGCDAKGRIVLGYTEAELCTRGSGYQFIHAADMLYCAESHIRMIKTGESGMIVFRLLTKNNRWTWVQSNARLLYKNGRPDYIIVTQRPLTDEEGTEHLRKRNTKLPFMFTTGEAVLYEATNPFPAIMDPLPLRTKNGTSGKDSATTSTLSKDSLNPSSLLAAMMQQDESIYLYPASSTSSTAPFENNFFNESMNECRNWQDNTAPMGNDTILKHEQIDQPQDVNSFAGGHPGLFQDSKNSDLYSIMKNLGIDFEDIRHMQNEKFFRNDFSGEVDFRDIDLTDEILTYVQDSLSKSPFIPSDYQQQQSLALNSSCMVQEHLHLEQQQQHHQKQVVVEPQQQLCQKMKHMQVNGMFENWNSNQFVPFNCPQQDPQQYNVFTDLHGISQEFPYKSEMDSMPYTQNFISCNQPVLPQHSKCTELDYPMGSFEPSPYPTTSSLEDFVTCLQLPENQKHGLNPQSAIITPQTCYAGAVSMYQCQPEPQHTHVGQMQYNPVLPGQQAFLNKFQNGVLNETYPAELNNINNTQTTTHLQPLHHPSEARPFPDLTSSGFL
# VLA-4 inh = inhibition in human VLA-4 binding assay, primary screen, VLA-4 allosteric modulator project, MLPCN library, flow cytometry, VLA-4 expressing cells; Integrin alpha-4 (Homo sapiens), P13612; ligand binding flow cytometry; inhibition, % (about 7 µM as worked out from the volumes in the protocol); 330,000 tested, 0.2% active; AID 2557, 2010; in the data active = inhibition above about 50%
# Yeast Mot1 SUMO = growth restoration of Mot1-301 yeast on galactose, dose response, SUMO pathway inhibitor project, whole organism, S. cerevisiae, ATP luminescence, cherry-picked samples | S. cerevisiae Mot1-301 galactose growth, 24 h; -100 = growth of slx-deleted rescue strain | growth activity, percent, % at 42 µM | 2,300 tested, under 10 active | shares compounds with Mot1-301 SUMO;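 active = Signal drops as the depositor expects, and the fitted half-maximal dose is no more than ten times the top valid tested dose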;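 note: more negative values mean stronger growth rescue toward the control strain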
# Active calls of the source: *; / = not tested or not shown; + = active, no number; [ ] = remark or other dose.
SMILES,ALR H2O2 inh,Mot1-301 SUMO,A1 inh,Efflux pump mplx,AHR act,VLA-4 inh,Yeast Mot1 SUMO
COc1ccc(/C=C2\CCCC3C2=NN(C(=O)CSc2n[nH]c(N)n2)C3c2ccc(OC)cc2)cc1 (stereo not given),-9,-8,-1,0,2,3,/
CCCCNC(=O)CC1N=C2c3ccccc3N=C(SCC(=O)Nc3ccccc3OC)N2C1=O (stereo not given),-3,-20,1,0,3,-6,/
CCN(C(=O)Nc1ccccc1OC)c1c(N)n(Cc2ccccc2)c(=O)[nH]c1=O,-6,471*,0,0,3,-4,0
COC(=O)c1cc(S(=O)(=O)N2CCN(c3cccc(C)c3C)CC2)c[nH]1,-4,5,0,0,0,9,/
Cc1cc(NC(=O)CSc2nnc(-c3ccncc3)n2-c2ccccc2)no1,-4,-11,0,0,2,-10,/
S=C(Nc1ccc(Cl)cc1)N1CCN(Cc2ccccc2)CC1,2,590*,0,0,1,11,0
COc1ccc(NC(=O)CC(C)C)c(OC)c1,-23,789*,-1,0,5,-1,0
CCN(c1ccc(NC(=O)CSc2ccc3c(c2)OCCO3)cc1)C(C)C,62,-4,0,0,0,6,/
O=C(NC(=S)Nc1c(Cl)ccc2nsnc12)c1ccco1,-45,-12,2,0,20,17,/
Cc1cnc(=O)[nH]c1SCC(=O)c1ccc(F)cc1,99*,436*,0,0,33,1,0
COc1ccccc1NC(=O)N1CCN(C(=O)Nc2ccccc2OC)CC1,/,+,-1,0,-2,-3,-1
Cc1nc2sc(C(c3ccccc3)N3CCN(C)CC3)c(O)n2n1 (stereo not given),-4,-7,0,0,2,-17,/
COc1ccccc1-n1c(-c2ccccc2)n[nH]c1=S,29,/,-1,0,1,0,/
Cc1ccc(NC(=S)NC(NC(=O)c2ccccc2C)C(Cl)(Cl)Cl)c(C)c1 (stereo not given),-5,627*,1,0,6,-1,0
O=C(COC(=O)C1CC(=O)N(Cc2ccccc2)C1)Nc1ccccc1F (stereo not given),/,544*,-1,0,3,6,0[21 µM]
Cc1cc(C)cc(OCC(=O)Nc2ccc(N3CCN(C(=O)c4ccco4)CC3)cc2)c1,-3,793*,0,0,-2,0,-1
COC(=O)c1ccc(NC(=S)NC2CC3CCC2C3)cc1 (stereo not given),3,5,0,0,1,4,/
O=C(Nc1cccnc1)c1ccc(C(=O)Nc2cccnc2)cc1,/,111,1,0,6,9,/
CCSc1nc2ccccc2c(=O)n1C1CCOC(C)(C)C1 (stereo not given),1,545*,1,0,2,1,0
CCc1ccc(NC(=O)C(C)Oc2nnc(-c3cccs3)c(-c3cccs3)n2)cc1 (stereo not given),-9,-13,1,0,6,9,/
COC(=O)C1(Cc2ccc(O)cc2)OC(=O)C(O)=C1c1ccc(O)cc1 (stereo not given),99*,381*,-1,0,-1,-10,0
COC(=O)c1ccccc1SC(CC(=O)c1ccccc1)c1ccc(F)cc1 (stereo not given),-5,461*,0,0,-9,18,0
Cc1cc(=O)c(C(=O)O)cn1Nc1ccc(F)cc1,-2,/,0,0,-2,-2,/
CC(=O)Nc1cccc2c1C(=O)N(c1ccccc1C)C2=O,2,518*,-1,0,18,12,-1
O=C(CSCc1ccccc1)N=Nc1c(O)[nH]c2ccccc12,-1,10,0,0,4,6,/
SMILES,ALR H2O2 inh,Mot1-301 SUMO,A1 inh,Efflux pump mplx,AHR act,VLA-4 inh,Yeast Mot1 SUMO
COc1ccc(NC2CC(=O)N(c3cccc(C)c3)C2=O)cc1 (stereo not given),-6,9,0,0,-1,9,/
O=C(c1ccco1)N1CCN(CC(=O)N2c3ccccc3CCc3ccccc32)CC1,7,368*,0,0,-1,-12,0
Cc1cc(=O)oc(C)c1C(=O)NCCCN1CCN(c2ccccc2F)CC1,10,-3,1,0,-1,-4,/
Cc1cc(Cl)c2oc(C(=O)NC3CCC(O)CC3)c(C)c2c1 (stereo not given),/,+,-1,0,7,-8,0
CCn1c(=O)c(C(=O)NCc2ccccc2)c(O)c2ccccc21,11,-5,0,0,7,7,/
CCc1ccccc1NC(=O)CCc1c(C)nc(SC)nc1C,1,-5,0,0,-1,14,/
COc1ccc(-c2cc3ccc(OCC(N)=O)cc3oc2=O)cc1OC,-11,98,0,0,2,0,/
O=C(NCCc1ccc(Cl)cc1)c1cc2ccccn2n1,-3,-24,-1,0,0,4,/
O=C(O)COc1ccc(=O)n(-c2ccccc2)n1,1,+,0,0,3,0,0
CCC(C)(C)n1nnnc1C(c1cccnc1)N1CCC(Cc2ccccc2)CC1 (stereo not given),/,594*,0,0,0,-2,1
O=C(Cc1cccs1)Nc1nnc(-c2ccncc2)s1,-8,+,1,1,11,2,0
CSCC[C@H](NC(=O)N1CCn2c1nc1ccccc12)C(=O)NCc1ccccc1,-16,-11,1,0,4,7,/
COC(=O)c1ccc(CSc2nc3ccccc3c(=O)n2CC(C)C)o1,-4,839*,0,0,1,2,1
COC(=O)[C@H](Cc1ccccc1)NC(=O)NC(C)CCc1ccccc1 (stereo not given in full),-17,871*,0,0,1,-1,0
COc1ccc(NC(=O)c2cc(C)no2)cc1Cl,/,432*,1,0,9,-5,0
O=C(Cc1cccs1)N1CCCC(c2nc3c(nnn3Cc3ccc(F)cc3)c(=O)[nH]2)C1 (stereo not given),1,533*,1,1,-3,2,0
O=C(COC(=O)c1cccc(Br)c1)Nc1ccc2[nH]c(=O)[nH]c2c1,1,510*,1,0,1,11,0

# Screening data from PubChem.
